Source: PubChem BioAssay (Tox21)
Values joined by “and” are separate entries in the source; they are usually repeats but may differ in a detail not shown here. Identical values can stand only once. Inconclusive results are not listed. Values without a mark were called inactive. Active and inactive are the calls of the source. Unless noted, the call rests on the fitted dose curve; in most records, active means well fitted cell-killing curve with a large enough effect in the repeat runs (not every such curve was filed as active); inconclusive means weak or mixed curves, or effect the other way; inactive means no such curve, though single readings can be large or run the other way.

Assay: qHTS assay to identify small molecule antagonists of the estrogen related receptor signaling pathway with the pleiotropic PPARgamma coactivator (PGC) from Tox21 10K library - cell viability counter screen (AID 1224840); further: nearly all actives have a fitted effect of over 40% in size
Details: PGC/ERR reporter cells viability, CellTiter-Fluor, 17.5 h; series mostly up to 92.4 µM; viability change, negative = cytotoxic: at the top concentration
Method in brief: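 Following seeding of 2,000 PGC/ERR cells/well and 6 hours' incubation, test compounds were delivered in DMSO. The plates then sat 17.5 hours at 37 C before a fluorogenic live-cell protease reagent (CellTiter-Fluor) was read after 30 min.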
On the % scale 0 is the no-effect control and ±100 the full control effect; potency means the concentration at half of the fitted maximal effect.

| Structure (SMILES) | viability change, negative = cytotoxic | Potency |
| --- | --- | --- |
| CC(=[OH+])/C=C(/C)[O-].CC(=[OH+])/C=C(\C)[O-].CC(=[OH+])/C=C(\C)[O-].[Fe] | -5.87% | – |
| CN(C)C(=S)[S-].CN(C)C(=S)[S-].[Cu+2] | – | 0.938 µM (active) |
| CCCCCCCCCCCCCCC(Br)C(=O)O (configuration not stated) | -5.05% | – |
| ClCc1ccccc1CCl | 2.57% | – |
| CCCSP(=O)(OCC)SCCC | -0.681% | – |
| N#Cc1c(-c2ccc(Cl)cc2)[nH]c(C(F)(F)F)c1Br | – | 1.54 µM (active) |
| COc1ccc([N+](=O)[O-])cc1O | 2.42% [at 42.5 µM] | – |
| CCCCN(CCCC)C(=S)[S-].CCCCN(CCCC)C(=S)[S-].[Zn+2] | – | 13.7 µM (active) |
| CC(C)(COCC1CO1)COCC1CO1 (configuration not stated) | -0.496% | – |
| Nc1ccc([N+](=O)[O-])cc1Cl | -11.5% | – |
| CC[C@H](C)[C@H]1O[C@]2(C=C[C@@H]1C)C[C@@H]1C[C@@H](C/C=C(\C)[C@@H](O[C@H]3C[C@H](OC)[C@@H](O[C@H]4C[C@H](OC)[C@@H](O)[C@H](C)O4)[C@H](C)O3)[C@@H](C)/C=C/C=C3\CO[C@@H]4[C@H](O)C(C)=C[C@@H](C(=O)O1)[C@]34O)O2 | – | 28.7 µM (active) |
| Nc1ccc(Cl)cc1C(=O)c1ccccc1 | -21.1% | – |
| BrCC(Br)c1ccccc1 (configuration not stated) | -0.295% | – |
| CCCN(CCC)c1c([N+](=O)[O-])cc(S(N)(=O)=O)cc1[N+](=O)[O-] | – | 36.7 µM (active) |
| N#C/C=C/C#N | -12.4% | – |
| Cc1cc(C)c(C2=C(OC(=O)CC(C)(C)C)C3(CCCC3)OC2=O)c(C)c1 | -3.29% | – |
| N#Cc1ccccc1Cl | 11% | – |
| CN(C)C(=S)S | – | 2.15 µM (active) and 12.2 µM (active) |
| [Cd+2].[Cl-].[Cl-] | – | 4.9 µM (active) and 2.73 µM (active) |
| CC(=O)[O-].CC(=O)[O-].[Hg+2] | – | 2.73 µM (active) |
| O=C(CCl)C(Cl)Cl | – | 24.6 µM (active) |
| CC(C)CC(C)Nc1ccc(Nc2ccccc2)cc1 (configuration not stated) | – | 67.4 µM (active) |
| CC(=O)[O-].[Tl+] | -10.6% | – |
| CCc1cc(C)cc(CC)c1-c1c(OC(=O)C(C)(C)C)n2n(c1=O)CCOCC2 | -29.7% | – |
| CC(O)C#N (configuration not stated) | 2.56% | – |
| CC(=O)[O-].CC(=O)[O-].O.O.[Cd+2] | – | 12 µM (active) |

Assay: qHTS assay to identify small molecule antagonists of the estrogen related receptor signaling pathway with the pleiotropic PPARgamma coactivator (PGC) from Tox21 10K library (AID 1224841; call rule not given here; further: actives are mostly falling curves and most rising ones were filed inactive; nearly all actives have a fitted effect of over 50% in size)
Details: PGC/ERR reporter cell line, ONE-Glo luciferase, 18 h; series mostly up to 92.4 µM; activity, negative = inhibition: at the top concentration
Method in brief: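 qHTS antagonist format: PGC/ERR cells, 2k/well, compound in DMSO by pin transfer after 6 h attachment, 18 h treatment at 37 C, One-Glo luminescence read at 30 min.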

| Structure (SMILES) | activity, negative = inhibition | Potency |
| --- | --- | --- |
| O=C(CBr)c1ccc(O)cc1 | 0.382% | – |
| CC[C@H]1C[C@@H]2C[C@H]3c4[nH]c5ccc(OC)cc5c4CCN(C2)[C@@H]13 | – | 53.5 µM (active) |
| N#Cc1c(-c2ccc(Cl)cc2)[nH]c(C(F)(F)F)c1Br | – | 0.486 µM (active) |
| CC[C@H](C)[C@H]1O[C@]2(C=C[C@@H]1C)C[C@@H]1C[C@@H](C/C=C(\C)[C@@H](O[C@H]3C[C@H](OC)[C@@H](O[C@H]4C[C@H](OC)[C@@H](O)[C@H](C)O4)[C@H](C)O3)[C@@H](C)/C=C/C=C3\CO[C@@H]4[C@H](O)C(C)=C[C@@H](C(=O)O1)[C@]34O)O2 | – | 7.2 µM (active) |
| CCc1nn(C)c(C(=O)NCc2ccc(C(C)(C)C)cc2)c1Cl | – | 0.0611 µM (active) |
| CCCN(CCC)c1c([N+](=O)[O-])cc(S(N)(=O)=O)cc1[N+](=O)[O-] | – | 65.2 µM (active) |
| Cc1cc(C)c(C2=C(OC(=O)CC(C)(C)C)C3(CCCC3)OC2=O)c(C)c1 | -6.18% | – |
| O=C(CCl)C(Cl)Cl | – | 61.7 µM (active) |
| CC(C)CC(C)Nc1ccc(Nc2ccccc2)cc1 (configuration not stated) | – | 60.1 µM (active) |
| CCc1cc(C)cc(CC)c1-c1c(OC(=O)C(C)(C)C)n2n(c1=O)CCOCC2 | – | 8.63 µM (active) |
| Nc1ccc(Cc2ccc(N)c(Cl)c2)cc1Cl | – | 13.2 µM (active) |

Assay: qHTS assay to identify small molecule agonists of the estrogen related receptor signaling pathway with the pleiotropic PPARgamma coactivator (PGC) from Tox21 10K library (AID 1224842; active means well fitted activation curve with a large enough effect in the repeat runs; further: nearly all actives have a fitted effect of over 15% in size)
Details: PGC/ERR reporter cell line, luciferase ONE-Glo, 18 h; series mostly up to 92.4 µM; activation: at the top concentration
Method in brief: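 PGC/ERR reporter cell line, 2,000 cells per well, incubated 6 h at 37 C before 23 nL compound in DMSO was added. After 18 h at 37 C, One-Glo luminescence read following 30 min at room temperature.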

| Structure (SMILES) | activation | Potency |
| --- | --- | --- |
| O=C(CBr)c1ccc(O)cc1 | 0.118% | – |
| CC[C@H]1C[C@@H]2C[C@H]3c4[nH]c5ccc(OC)cc5c4CCN(C2)[C@@H]13 | -15.4% | – |
| N#Cc1c(-c2ccc(Cl)cc2)[nH]c(C(F)(F)F)c1Br | -18.3% | – |
| CC(C)(COCC1CO1)COCC1CO1 (configuration not stated) | -0.0984% | – |
| CC[C@H](C)[C@H]1O[C@]2(C=C[C@@H]1C)C[C@@H]1C[C@@H](C/C=C(\C)[C@@H](O[C@H]3C[C@H](OC)[C@@H](O[C@H]4C[C@H](OC)[C@@H](O)[C@H](C)O4)[C@H](C)O3)[C@@H](C)/C=C/C=C3\CO[C@@H]4[C@H](O)C(C)=C[C@@H](C(=O)O1)[C@]34O)O2 | -23.3% [at 42.5 µM] | – |
| Nc1ccc(Cl)cc1C(=O)c1ccccc1 | – | 54.5 µM (active) |
| CCc1nn(C)c(C(=O)NCc2ccc(C(C)(C)C)cc2)c1Cl | -21.9% | – |
| CCCN(CCC)c1c([N+](=O)[O-])cc(S(N)(=O)=O)cc1[N+](=O)[O-] | -20.4% | – |
| Cc1cc(C(C)(C)c2cc(C)c(O)c(C)c2)cc(C)c1O | -13.1% | – |
| Cc1cc(C)c(C2=C(OC(=O)CC(C)(C)C)C3(CCCC3)OC2=O)c(C)c1 | -2.08% | – |
| N#Cc1ccccc1Cl | -6.86% | – |
| O=C(CCl)C(Cl)Cl | -35.4% | – |
| CC(C)CC(C)Nc1ccc(Nc2ccccc2)cc1 (configuration not stated) | -29.4% | – |
| CCc1cc(C)cc(CC)c1-c1c(OC(=O)C(C)(C)C)n2n(c1=O)CCOCC2 | -11.6% | – |
| Nc1ccc(Cc2ccc(N)c(Cl)c2)cc1Cl | 0.273% | – |
